Assay [1] can be described thus: qHTS assay to identify small molecule agonists of the constitutive androstane receptor (CAR) signaling pathway - cell viability counter screen (AID 1224836). Further: nearly all actives have a fitted effect of over 45% in size. Further: potency means the concentration at half of the fitted maximal effect. A digest of the protocol: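 23 h treatment, 37 C, 5% CO2. Cell line: HepG2 stably expressing hCAR with a CYP2B6-2.2kb construct. Co-treatment: PK11195, 0.75 uM final. Read-out: CellTiter-Fluor fluorescence intensity.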
(In general: Quantitative high-throughput screening tests each substance at several concentrations.)

Assay [2] is described as follows: qHTS assay to identify small molecule antagonists of the constitutive androstane receptor (CAR) signaling pathway - cell viability counter screen (AID 1224837). Further: nearly all actives have a fitted effect of over 45% in size. Further: potency means the concentration at half of the fitted maximal effect. A digest of the protocol:
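Multiplexed cytotoxicity read-out for the CAR antagonist screen: double-stable HepG2-CYP2B6-hCAR cells co-treated with 50 nM CITCO (final) and compound over 15 concentrations, incubated 23 hr, then assessed by CellTiter-Fluor fluorescence.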

For assay [3], the target named is Nuclear receptor subfamily 1 group I member 3 (Homo sapiens) (UniProt Q14994). The assay can be described thus: qHTS assay to identify small molecule antagonists of the constitutive androstane receptor (CAR) signaling pathway (AID 1224838). Further: nearly all actives have a fitted effect of over 40% in size. Further: potency means the concentration at half of the fitted maximal effect. In short, it runs like this:
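Compounds were titrated across 15 concentrations onto HepG2 cells double-stably expressing hCAR and a CYP2B6-2.2kb reporter, together with 50 nM CITCO (final). After 24 h at 37 C, luciferase activity was measured by luminescence.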

Assay [4] has the same target. The assay can be described thus: qHTS assay to identify small molecule agonists of the constitutive androstane receptor (CAR) signaling pathway (AID 1224839). Further: nearly all actives have a fitted effect of over 15% in size. Further: potency means the concentration at half of the fitted maximal effect.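 On activation: HepG2 cells stably carrying human CAR and a CYP2B6 luciferase reporter.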 In short, it runs like this: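 Compounds tested at 15 concentrations on HepG2 cells stably harbouring hCAR and CYP2B6-2.2kb reporter constructs, co-treated with PK11195 (0.75 uM final), 24 h at 37 C; luminescent reporter signal quantified.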

Assay [5] can be described thus: qHTS assay to identify small molecule antagonists of the estrogen related receptor signaling pathway with the pleiotropic PPARgamma coactivator (PGC) from Tox21 10K library - cell viability counter screen (AID 1224840; active means well fitted cell-killing curve with a large enough effect in the repeat runs, not every such curve was filed as active; further: nearly all actives have a fitted effect of over 40% in size; further: potency means the concentration at half of the fitted maximal effect). A digest of the protocol:
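Step one, plate 2,000 PGC/ERR cells per well; step two, incubate 6 h at 37 C/5% CO2; step three, pin-transfer compounds; step four, incubate 17.5 h; step five, add CellTiter-Fluor and read fluorescence after 30 min.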

Assay [6] deals with Thyrotropin receptor (Homo sapiens) (UniProt P16473). Nature of the assay: qHTS assay to identify small molecule agonists of the thyroid stimulating hormone receptor (TSHR) signaling pathway (AID 1224843; calls by dose curve; further: nearly all actives have a fitted effect of over 45% in size). A digest of the protocol: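 TSHR-expressing HEK293 cells (800 per well) were exposed to compounds for 30 min at room temperature. cAMP was then detected by HTRF competition with cAMP-d2 and anti-cAMP cryptate, read after 1 h at room temperature. Fifteen concentrations, triplicate.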

The nature of assay [7]: qHTS assay to identify small molecule agonists of the hypoxia (HIF-1) signaling pathway - cell viability counter screen (AID 1224844; calls by dose curve; further: nearly all actives have a fitted effect of over 50% in size). In short, it runs like this: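 Tox21 10K compounds were added to HRE-bla ME-180 cells (0.5% dialyzed FBS) and incubated 17 hrs at 37C; ATP-based CellTiter-Glo luminescence then reported cell viability in the same wells.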
The nature of assay [8]: qHTS assay to identify small molecule agonists of H2AX (AID 1224845; active means well fitted activation curve with a large enough effect in the signal ratio in the repeat runs, not every such curve was filed as active; the % refers to the signal ratio). A digest of the protocol:
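Wild-type CHO-K1 cells plated overnight, then exposed 3 hr at 37C to compounds at 15 concentrations (0.76% DMSO). Lysed, then HTRF anti-pH2AX(S139)-cryptate/anti-H2AX-d2 detection after 24 hr at room temperature; emissions 665 and 620 nm.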

Assay [9] in a line: qHTS assay to identify small molecule agonists of the hypoxia (HIF-1) signaling pathway (AID 1224846; active means well fitted activation curve with a large enough effect in the signal ratio in the repeat runs, not every such curve was filed as active; the % refers to the signal ratio). A digest of the protocol: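 Steps: seed ME-180 HRE-bla cells (2,000/well, 0.5% dialyzed FBS); incubate 5 hrs at 37C; pin-transfer compounds or DMSO; incubate 17 hrs; add LiveBLAzer B/G substrate CCF4-AM; measure reporter activation by FRET.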
Assay [10] is described as follows: qHTS assay to identify small molecule agonists of H2AX - cell viability counter screen (AID 1224847; calls by dose curve; further: nearly all actives have a fitted effect of over 30% in size; further: potency means the concentration at half of the fitted maximal effect). A digest of the protocol: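 Compounds tested at 15 concentrations were incubated 3 hr at 37C with wild-type CHO-K1 cells; cellular ATP-based luminescence (CellTiter-Glo) indicated viability.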
The nature of assay [11]: qHTS RealTime-Glo MT Cell Viability Assay in HepG2 cells - 24 hour (AID 1224867). Further: nearly all actives have a fitted effect of over 50% in size. A digest of the protocol:
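HepG2 suspension premixed with RealTime-Glo reagents is plated at 600 cells per well and left 5 h at 37 C/5% CO2. Compounds in DMSO then go in, and bioluminescence reflecting viable cell number is recorded over 40 h.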

Assay [12] in a line: qHTS RealTime-Glo MT Cell Viability Assay in HEK293 cells - 32 hour (AID 1224868). Further: nearly all actives have a fitted effect of over 50% in size. Further: potency means the concentration at half of the fitted maximal effect. A digest of the protocol: (§1)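 Reads taken at 0, 8, 16, 24, 32 and 40 h from the same wells. HEK293 cells (600/well) carried RealTime-Glo reagents from seeding, with compound added after a 5 h settle at 37 C.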
The nature of assay [13]: A CellTox Green Cytotoxicity Assay to monitor cytotoxicity in HEK293 cells - 0 hour (AID 1224869). Further: nearly all actives have a fitted effect of over 50% in size. In short, it runs like this: (§2)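 Cytotoxicity was tracked continuously in HEK293 cells by a DNA-binding dye excluded from viable cells. Compounds were transferred in DMSO 5 h after seeding; fluorescence was recorded at intervals up to 40 h.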
Assay [14] in a line: qHTS RealTime-Glo MT Cell Viability Assay in HepG2 cells - 40 hour (AID 1224870). Further: nearly all actives have a fitted effect of over 50% in size. In short, it runs like this: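 HepG2 cells mixed with RealTime-Glo MT reagents (NanoLuc plus cell-permeant prosubstrate) were seeded at 600 cells/well, incubated 5 h at 37 C/5% CO2, then pinned with compounds in DMSO; nonlytic luminescence tracked viability during 40 h treatment.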
Assay [15] can be described thus: A CellTox Green Cytotoxicity Assay to monitor cytotoxicity in HEK293 cells - 40 hour (AID 1224871). Further: nearly all actives have a fitted effect of over 45% in size. Further: potency means the concentration at half of the fitted maximal effect. A digest of the protocol:
as §2

Assay [16] in a line: qHTS RealTime-Glo MT Cell Viability Assay in HEK293 cells - 16 hour (AID 1224872). Further: nearly all actives have a fitted effect of over 50% in size. Further: potency means the concentration at half of the fitted maximal effect. In short, it runs like this:
as §1

Assay [17] is described as follows: qHTS assay to identify small molecule antagonists of the estrogen related receptor signaling pathway with the pleiotropic PPARgamma coactivator (PGC) from Tox21 10K library (AID 1224841; call rule not given here; further: potency means the concentration at half of the fitted maximal effect). In short, it runs like this: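 Antagonism in this quantitative HTS is taken from loss of luciferase signal in PGC/ERR cells. Cells (2,000/well) are treated with compounds in DMSO after a 6 h settling period and read by One-Glo luminescence after 18 h.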

The nature of assay [18]: qHTS assay to identify small molecule agonists of the estrogen related receptor signaling pathway with the pleiotropic PPARgamma coactivator (PGC) from Tox21 10K library (AID 1224842). Further: nearly all actives have a fitted effect of over 15% in size. In short, it runs like this:
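PGC/ERR reporter cells (NTP line) were seeded 2,000 per well, rested 6 h at 37 C/5% CO2, then pin-dosed with compounds in DMSO for 18 h at 37 C; luciferase read by One-Glo luminescence after 30 min at room temperature.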

The nature of assay [19]: qHTS assay to identify small molecule antagonists of the estrogen related receptor (ERR) signaling pathway from Tox21 library (AID 1224848). Further: nearly all actives have a fitted effect of over 50% in size. Further: potency means the concentration at half of the fitted maximal effect. A digest of the protocol: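 Cells: ERR line, 2,000/well; 6 h preincubation 37 C/5% CO2. Cpd in DMSO via pin tool; 18 h, 37 C. ONE-Glo, 30 min RT, luminescence.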
Assay [20] can be described thus: qHTS assay to identify small molecule agonists of the estrogen related receptor (ERR) signaling pathway from Tox21 library (AID 1224849; calls by dose curve; further: nearly all actives have a fitted effect of over 15% in size). As to conditions: ERR reporter cell line, ONE-Glo luciferase, 18 h; at 92.4 µM (top of the series) unless noted. A digest of the protocol:
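Agonist signal is luciferase luminescence from an ERR reporter cell line treated 18 h at 37 C with DMSO-dissolved compounds, read 30 min after ONE-Glo addition at room temperature.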

We go through 7 compounds from PubChem BioAssay (Tox21).

Unmarked numbers belong to inactive results. Results filed as inconclusive are left out. Calls of active or inactive are those of the source. Unless noted, the call rests on the fitted dose curve; in most records, active means well fitted curve in the direction sought with a large enough effect in the repeat runs; inconclusive means weak or mixed curves; inactive means no such curve, though single readings can be large; an effect the other way counts as inactive or inconclusive.
On the % scale 0 is the no-effect control and ±100 the full control effect.

Sequence of Thyrotropin receptor (Homo sapiens) (P16473 whole entry, looked up): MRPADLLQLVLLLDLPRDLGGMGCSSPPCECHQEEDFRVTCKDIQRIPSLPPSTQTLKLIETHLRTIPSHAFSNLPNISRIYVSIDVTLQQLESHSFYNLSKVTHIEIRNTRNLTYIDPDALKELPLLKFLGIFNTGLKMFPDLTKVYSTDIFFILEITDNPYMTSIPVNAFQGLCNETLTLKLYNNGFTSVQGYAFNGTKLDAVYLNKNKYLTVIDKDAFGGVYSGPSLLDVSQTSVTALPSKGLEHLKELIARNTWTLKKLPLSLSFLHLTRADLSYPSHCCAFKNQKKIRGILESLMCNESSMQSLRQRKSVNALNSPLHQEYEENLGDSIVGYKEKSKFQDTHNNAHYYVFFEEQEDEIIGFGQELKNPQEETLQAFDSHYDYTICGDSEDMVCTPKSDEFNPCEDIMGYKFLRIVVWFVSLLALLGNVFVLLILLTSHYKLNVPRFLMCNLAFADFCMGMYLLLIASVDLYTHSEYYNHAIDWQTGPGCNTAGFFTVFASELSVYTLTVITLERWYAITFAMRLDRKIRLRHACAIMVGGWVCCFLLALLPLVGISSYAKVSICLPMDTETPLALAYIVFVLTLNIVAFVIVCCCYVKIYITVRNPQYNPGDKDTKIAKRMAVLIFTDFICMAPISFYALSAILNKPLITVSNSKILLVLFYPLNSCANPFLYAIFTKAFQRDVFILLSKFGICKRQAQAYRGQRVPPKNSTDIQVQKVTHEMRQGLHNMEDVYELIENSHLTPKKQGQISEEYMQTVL
Sequence of Nuclear receptor subfamily 1 group I member 3 (Homo sapiens) (Q14994 whole entry, looked up): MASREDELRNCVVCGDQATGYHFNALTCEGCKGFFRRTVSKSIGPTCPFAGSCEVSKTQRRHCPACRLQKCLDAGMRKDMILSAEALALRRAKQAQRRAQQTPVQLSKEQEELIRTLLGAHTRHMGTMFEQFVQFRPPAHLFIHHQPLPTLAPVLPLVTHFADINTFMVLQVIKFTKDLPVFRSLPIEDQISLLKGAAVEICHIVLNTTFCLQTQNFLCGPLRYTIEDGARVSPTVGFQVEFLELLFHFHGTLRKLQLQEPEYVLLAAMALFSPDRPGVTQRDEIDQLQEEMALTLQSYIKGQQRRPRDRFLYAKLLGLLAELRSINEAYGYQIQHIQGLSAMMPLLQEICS

As to `CCOC(=O)CN`, the Potency entry in [1], in assay [2], in assay [3], in assay [4], in [5] and in [6] was “inactive” throughout. The Potency entry in assay [7], in assay [8], in assay [10], in assay [11], in assay [12] and in assay [13] was “inactive” throughout. The Potency entry in assay [14], in assay [15] and in assay [16] was “inactive” each time. In addition, in assay [9], the outcome was inactive.

`CCN(CC)c1ccc(N)cc1`: the Potency in [1] is 31.5 µM (active); in assay [2], 28.1 µM (active); in [3], 62.8 µM (active); in [4], 7.05 µM (active); in [5] it was 25 µM (active); in assay [17], 2.5 µM (active). The Potency in assay [10] is 51.9 µM (active); in assay [19], 2.5 µM (active); in assay [12] it was 22.5 µM (active); in assay [15], 44.8 µM (active); in assay [16], 22.5 µM (active). The Potency result in assay [18], in assay [7] and in [13] was “inactive” in each case. Further, the activity change, positive = activation in assay [20] is -77.3%.

Turning to `Cc1ccc2ccc3cccc4ccc1c2c34`, the Potency result in [1], in assay [2], in assay [3], in assay [5], in assay [17] and in assay [6] was “inactive” in each case. Moreover, the Potency result in assay [7], in assay [8], in assay [10], in assay [11], in assay [13] and in assay [14] was “inactive” throughout. The Potency result in [16] is “inactive”. Further, in assay [4], the Potency is 30.6 µM (active). Moreover, the compound was called inactive in assay [9]. The activity change, positive = activation in assay [20] was -32.5%.

Consider `C=C(C)CCCC`, for which the Potency result in [1], in [2], in assay [3], in [4], in assay [5] and in [18] was “inactive” throughout. Further, the Potency entry in assay [6], in [7], in [8], in assay [10], in assay [19] and in [11] was “inactive” throughout. The Potency result in [12], in [13], in assay [15] and in assay [16] was “inactive” throughout. For the same compound, the call in [9] was inactive. For the same compound, the activity change, positive = activation in assay [20] is 6.79%.

Regarding `OCCCCl`, the Potency entry in assay [1], in assay [2], in [3], in assay [4], in [5] and in assay [18] was “inactive” each time. Further, the Potency entry in assay [6], in [7], in assay [8], in assay [10], in assay [19] and in assay [11] was “inactive” each time. For the same compound, the Potency result in [12], in assay [13], in [14], in assay [15] and in assay [16] was “inactive” throughout. Further, the compound was classed as inactive in assay [9]. Besides, the activity change, positive = activation in [20] was -6.99%.

Turning to `CN1CCN(C2Cc3ccccc3Sc3ccc(Cl)cc32)CC1` (stereo not drawn), the Potency entry in assay [1], in assay [2], in [3], in assay [4], in [5] and in [17] was “inactive” in each case. Besides, the Potency result in [18], in assay [6], in [10] and in [13] was “inactive” in each case. Also, the Potency was 26.6 µM (active) in assay [19] and 21.3 µM (active) in [15]. Besides, the activity change, positive = activation in assay [20] is -28.3% [at 42.5 µM].

As to `NCCCC(O)(P(=O)(O)O)P(=O)(O)O`, the Potency entry in [1], in [2], in assay [3], in [4], in assay [5] and in assay [6] was “inactive” throughout. The Potency result in assay [7], in assay [8], in assay [10], in [11], in assay [12] and in assay [13] was “inactive” in each case. Further, the Potency result in assay [14], in [15] and in assay [16] was “inactive” each time. Also, the outcome in assay [9] was inactive.
